# Laboratory results reported in PubChem BioAssay (NCI).
# This is part of a sample that, as a whole, favours compounds with a hit. Of some 79,000 tested, about 15% had one in any assay. Calls of active or inactive are those of the source. Rule as the data show it: active = growth inhibition above about 70%; inactive = the rest.
# Assay: NCI Yeast Anticancer Drug Screen. Data for the sgs1 mgt1 strain (AID 161);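 also: 0% = growth of cultures given vehicle only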
# Details: S. cerevisiae sgs1 mgt1 strain, at 5.0 µM (retest, dose inferred, filed as 0.5), active compounds read high
# Procedure, shortened: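 This yeast growth screen uses a strain with defined DNA-repair lesions; compound-treated growth is compared with vehicle-treated growth.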
row,Structure (SMILES),growth inhibition
1,CCC/C(Cl)=N\OC(=O)Nc1cccc(C(F)(F)F)c1,6% (inactive)
2,[O-][n+]1c2ccc(O)cc2nc2ccc(Cl)cc21,-12% (inactive)
3,Clc1ccccc1C1OC1c1ccccc1Cl (centres undefined),-17% (inactive)
4,c1ccc2c(c1)c1ncccc1c1nccnc21,-60% (inactive)
5,CC(=O)Nc1ccc2c(c1)C(=Nc1ccc(C(=O)O)cc1)c1ccccc1-2,-15% (inactive)
6,COc1ccc(OC)c2cc3ccccc3cc12,-24% (inactive)
7,COc1cc(C2c3cc4c(cc3OC(NNc3ccccc3)C2C)OCO4)cc(OC)c1OC (centres undefined),-4% (inactive)
8,O=C1c2cc([N+](=O)[O-])ccc2-c2cccc(F)c21,12% (inactive)
9,CCCCCCCCCCCC(=O)N(C)C,-2% (inactive)
10,CCCCCCCCCCCC1=C(O)C(=O)C=C(O)C1=O,30% (inactive)
11,Cc1ccc(CSC(N)=Nc2ccccc2)cc1C,-10% (inactive)
12,CCCCCCCCCCC1CCC(=O)O1 (centres undefined),6% (inactive)
13,O=[N+]([O-])c1cc(CCl)ccc1CCl,4% (inactive)
14,Nc1ccc2c(c1)C(=O)c1cccc(N)c1C2=O,-9% (inactive)
15,CCCCCCCCCCNC(=O)OCC,-2% (inactive)
16,CC1=C(C)Cc2c(O)ccc(O)c2C1,5% (inactive)
17,COc1ccc2c(c1)C(=O)c1ccccc1C2,19% (inactive)
18,CCC(=O)OCCn1c2nc(=O)[nH]c(=O)c-2nc2cc(C)c(C)cc21,2% (inactive)
19,O=C(OCCN1CCCCCC1)C(c1ccsc1)C1CCCCC1 (centres undefined),4% (inactive)
20,Oc1c(Br)cc(Br)cc1C1CCCCC1,-16% (inactive)

row,Structure (SMILES),growth inhibition
1,CC1(C)[C@@H]2CC[C@]1(C)[C@H](OC(=O)CSC#N)C2,28% (inactive)
2,S=C(N/N=C(/c1ccccc1)c1ccccn1)N1CCCCCC1,75% (active)
3,Cc1ccc2[nH]c3c(C)c4cc[n+](C)cc4c(C)c3c2c1,13% (inactive)
4,CNC(=O)OCc1c(COC(=O)NC)c(-c2ccc(-c3ccccc3)cc2)n(C)c1C,-5% (inactive)
5,COc1ccccc1/C=C1\Sc2scc(-c3cccc([N+](=O)[O-])c3)[n+]2C1=O,46% (inactive)
6,O=[N+]([O-])c1ccc2c(c1)C(N1CCN(CCO)CC1)Cc1ccc(F)cc1S2 (centres undefined),13% (inactive)
7,Cc1ccc(CCC2=CCCc3c2ccc2ccccc32)cc1,5% (inactive)
8,O=[N+]([O-])c1cccc2nccc(NCCCO)c12,51% (inactive)
9,Cc1ccc(-n2cc(-c3ccc(Cl)cc3)c(C#N)c2N)cc1,-3% (inactive)
10,Cc1ccc(S/N=C\c2ccccc2O)cc1,-59% (inactive)
11,O=C(O)C1OC1(c1cccc(Cl)c1)c1ccccc1Cl (centres undefined),-12% (inactive)
12,NC(=S)N/N=C\c1nccc2ccccc12,-64% (inactive)
13,Clc1cccc(C(Nc2nncs2)Nc2nncs2)c1Cl,1% (inactive)
14,O=C(OCC=C1CCCC1)c1cc([N+](=O)[O-])cc([N+](=O)[O-])c1,-2% (inactive)
15,O=C(Nc1ccccc1)C(=O)C(C(=O)c1ccccc1)C(c1ccccc1)c1ccccc1 (centres undefined),-5% (inactive)
16,N#CN1C2CCC1CC(=O)C2,-5% (inactive)
17,COc1ccccc1C(=O)OCC1CCCN2CCCCC12 (centres undefined),-17% (inactive)
18,CCNc1nnc(CSc2nc(-c3ccccc3)c(-c3ccccc3)[nH]2)s1,7% (inactive)
19,O=C1c2ccccc2-c2n[nH]c3cccc1c23,-5% (inactive)
